# High-throughput results from PubChem BioAssay.
# Shown are actives, neighbours in structure and some others; about 0.58% of the full set was active somewhere.
# Y pestis TopoI: Y. pestis Topo-I inhibition via cleavage products; Y. pestis Topo-I cleavage product accumulation, plate reader; activity, % at 10 µM; hit rate 0.064% among 360,000; in the data active = activity above about 50%, passing the limit was not always enough
# BioA inh: BioA (M. tuberculosis) enzyme inhibition. purified M. tuberculosis BioA enzyme, plate reader. inhibition, % at 9.99 µM. hit rate 0.096% among 360,000; in the data active = inhibition above about 40%
# TcdB GH inh: inhibitors of Clostridioides difficile toxin B glycohydrolase; TcdB glycohydrolase enzymatic assay, plate reader; hit rate 0.24% among 350,000; inhibition, % at 9.99 µM; AID 652162; P18177; in the data active = inhibition above about 10%
# Target sequence (P18177 whole entry, looked up): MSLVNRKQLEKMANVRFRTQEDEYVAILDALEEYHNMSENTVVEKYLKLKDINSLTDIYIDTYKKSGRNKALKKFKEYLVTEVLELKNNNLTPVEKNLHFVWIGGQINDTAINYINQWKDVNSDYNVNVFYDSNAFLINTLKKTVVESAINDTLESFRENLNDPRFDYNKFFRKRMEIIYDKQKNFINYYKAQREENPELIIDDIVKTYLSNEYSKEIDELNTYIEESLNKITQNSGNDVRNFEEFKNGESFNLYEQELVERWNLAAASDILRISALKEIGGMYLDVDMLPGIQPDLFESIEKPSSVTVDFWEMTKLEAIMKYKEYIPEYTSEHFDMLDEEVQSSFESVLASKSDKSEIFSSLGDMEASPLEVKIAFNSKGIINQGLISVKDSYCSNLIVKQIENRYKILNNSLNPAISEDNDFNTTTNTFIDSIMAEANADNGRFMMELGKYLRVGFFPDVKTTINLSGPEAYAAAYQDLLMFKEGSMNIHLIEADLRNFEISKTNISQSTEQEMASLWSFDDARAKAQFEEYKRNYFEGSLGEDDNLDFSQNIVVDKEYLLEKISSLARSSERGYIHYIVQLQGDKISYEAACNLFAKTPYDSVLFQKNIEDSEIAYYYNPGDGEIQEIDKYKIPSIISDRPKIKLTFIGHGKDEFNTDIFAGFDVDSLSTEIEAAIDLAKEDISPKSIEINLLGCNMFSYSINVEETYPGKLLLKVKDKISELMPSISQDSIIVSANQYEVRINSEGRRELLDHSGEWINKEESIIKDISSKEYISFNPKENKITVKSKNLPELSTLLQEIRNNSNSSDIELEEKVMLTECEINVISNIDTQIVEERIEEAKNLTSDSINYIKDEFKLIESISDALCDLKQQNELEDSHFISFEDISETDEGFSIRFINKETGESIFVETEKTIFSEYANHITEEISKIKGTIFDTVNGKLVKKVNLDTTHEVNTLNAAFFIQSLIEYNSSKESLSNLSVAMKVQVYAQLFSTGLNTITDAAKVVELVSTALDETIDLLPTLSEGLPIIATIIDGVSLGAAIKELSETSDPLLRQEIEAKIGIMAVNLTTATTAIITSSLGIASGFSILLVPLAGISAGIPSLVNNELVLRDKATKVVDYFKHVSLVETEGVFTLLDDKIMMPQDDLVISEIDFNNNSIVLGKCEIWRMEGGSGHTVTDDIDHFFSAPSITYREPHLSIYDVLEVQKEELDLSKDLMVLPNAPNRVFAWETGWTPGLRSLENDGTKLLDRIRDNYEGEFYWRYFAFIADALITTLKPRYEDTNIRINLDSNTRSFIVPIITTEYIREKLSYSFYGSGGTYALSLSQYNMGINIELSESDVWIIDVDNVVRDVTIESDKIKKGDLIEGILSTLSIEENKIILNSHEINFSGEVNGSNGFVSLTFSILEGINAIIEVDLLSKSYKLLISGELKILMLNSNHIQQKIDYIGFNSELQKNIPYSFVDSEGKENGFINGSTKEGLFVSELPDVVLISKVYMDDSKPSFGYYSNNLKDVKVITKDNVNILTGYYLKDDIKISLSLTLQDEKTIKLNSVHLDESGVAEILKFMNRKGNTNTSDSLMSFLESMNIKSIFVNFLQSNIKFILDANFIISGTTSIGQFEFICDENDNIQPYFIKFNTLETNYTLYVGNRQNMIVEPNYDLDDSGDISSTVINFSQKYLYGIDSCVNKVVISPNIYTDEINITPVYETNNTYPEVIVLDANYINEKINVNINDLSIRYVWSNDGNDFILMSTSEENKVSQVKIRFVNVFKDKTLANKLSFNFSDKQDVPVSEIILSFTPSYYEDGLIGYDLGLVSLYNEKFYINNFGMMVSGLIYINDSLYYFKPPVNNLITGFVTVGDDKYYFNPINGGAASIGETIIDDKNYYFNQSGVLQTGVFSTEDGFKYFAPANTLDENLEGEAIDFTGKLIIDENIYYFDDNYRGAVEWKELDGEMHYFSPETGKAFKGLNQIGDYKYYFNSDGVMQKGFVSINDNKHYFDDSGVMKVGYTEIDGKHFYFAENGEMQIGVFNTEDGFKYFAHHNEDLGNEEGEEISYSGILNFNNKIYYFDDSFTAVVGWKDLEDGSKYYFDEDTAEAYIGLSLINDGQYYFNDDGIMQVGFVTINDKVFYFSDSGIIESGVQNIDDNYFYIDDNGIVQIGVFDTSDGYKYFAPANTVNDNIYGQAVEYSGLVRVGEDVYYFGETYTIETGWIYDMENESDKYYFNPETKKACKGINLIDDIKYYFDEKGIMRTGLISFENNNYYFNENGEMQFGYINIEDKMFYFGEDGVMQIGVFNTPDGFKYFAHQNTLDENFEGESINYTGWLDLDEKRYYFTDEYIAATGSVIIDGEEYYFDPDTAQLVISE
# BH1578 lux ind: quorum light induction in luxS cqsA deficient V. cholerae; activation, % at 18.7 µM; V. cholerae BH1578 lux reporter, luminescence, 6 h; hit rate 0.16% among 350,000; in the data active = activation mostly above about 9.7%, no sharp cut-off
# FadD28 FP inh: M. tuberculosis FadD28 bisubstrate binding inhibition | hit rate 0.22% among 360,000 | inhibition, % at 12.5 µM | AID 588549 | FadD28 bisubstrate probe binding, fluorescence polarization; in the data active = inhibition above about 8.5%, passing the limit was not always enough
# * = called active by the depositor; i = inactive; ? = inconclusive; / = not tested or not shown; + = active, no number; ! = not confirmed by another sample.
SMILES,Y pestis TopoI,BioA inh,TcdB GH inh,BH1578 lux ind,FadD28 FP inh
C[C@H](O)C#Cc1ccc2c(c1)O[C@@H](CN(C)C(=O)Cc1ccccn1)[C@H](C)CN([C@@H](C)CO)S2(=O)=O,/,3,-1,/,/
CNC(=O)C[C@H]1CC[C@@H]2[C@@H](COc3ccc(NC(=O)c4cccc(OC)c4)cc3C(=O)N2C)O1,/,-4,12*,/,/
CC(=O)N1[C@H](CO)[C@@H](c2ccccc2)C12CN(C(=O)c1cnccn1)C2,/,/,-1,/,/
Cc1ccc(C)n1-c1sccc1C(=O)O,-19,-4,/,i,21*
C[C@H](CO)N1C[C@H](C)[C@H](CN(C)Cc2ccc(C(=O)Nc3ccccc3N)cc2)Oc2c(NS(=O)(=O)c3ccc(F)cc3)cccc2C1=O,/,/,-1,/,/
Cc1c(Br)c(O)c(Br)c(O)c1/C=N/n1c(-c2ccccc2)n[nH]c1=S,-1,6,-1,i,21*
COc1ccc(NC(=O)N(C)C[C@@H]2Oc3ccc(NC(=O)Cn4cnnn4)cc3C(=O)N([C@@H](C)CO)C[C@H]2C)cc1,/,3,1,/,/
CCOC(=O)c1ccc(NC(=S)N(CCN(C)C)Cc2cccs2)cc1,-7,/,-1,-1,10*
CCCCn1cnc2c(oc3nc4c(cc32)CCCC4)c1=O,-2,1,0,i,-4
COc1cc(C=NNC(=O)c2ccccc2-n2cccc2)ccc1O,-7,-1,13*,i,-3
COc1cccc2c1C(=O)c1c(O)c3c(c(O)c1C2=O)C[C@@](O)(C(=O)CO)C[C@@H]3O[C@H]1C[C@H](N)[C@@H](O)[C@H](C)O1,-11,-11,/,-3,64*
CS/C(=N\S(=O)(=O)c1ccc(N)cc1)NS(=O)(=O)c1cccs1,2,4,/,-1,30*
COCCn1c(=S)[nH]c2sc3c(c2c1=O)CCC(C)C3 (stereo not given),-1,2,3,i,12*
Cc1cc(C)cc(N=C2NC(=O)CS2)c1,-17,1,13*,0,-3
COC(=O)COc1ccc(Cl)cc1C1Nc2ccccc2C(=O)N1c1ccc(OC)cc1 (stereo not given),6,2,0,-1,23*
Cc1cc(NC(=O)CSC2=Nc3ccccc3C3=NC(Cc4ccccc4)C(=O)N23)n[nH]1 (stereo not given),0,2,/,26*,-1
COc1ccc(C(=O)Nc2ccc3c(c2)C(=O)N(C)[C@@H]2CC[C@H](CC(=O)NCC4CC4)O[C@H]2CO3)cc1,/,9,16*,/,/
CCC(=O)Nc1ccc2c(c1)OC[C@@H](C)N(Cc1nccs1)C[C@H](C)[C@H](OC)CN(C)C2=O,/,3,0,/,/
C[C@H](CO)N1C[C@H](C)[C@@H](CN(C)Cc2ccccc2)Oc2ccc(NS(C)(=O)=O)cc2CC1=O,/,0,0,/,/
O=S(=O)(NC1CCCC1)c1ccc(S(=O)(=O)NC2CCCC2)cc1,3,-1,/,-2,-2
S=c1[nH]nc(NC2CCCCC2)s1,-11,0,18*,i,-3
CCNC(=O)[C@@H]1[C@@H](CO)[C@@H]2Cn3c(ccc(-c4ccccc4)c3=O)[C@H]1N2C(=O)CC1CC1,/,/,0,/,/
CNC(=O)C[C@H]1CC[C@H]2[C@H](COc3ccc(NC(=O)c4cccc(OC)c4)cc3C(=O)N2C)O1,/,-5,-5,/,/
COCC(=O)N1CC2(C1)[C@H](c1ccccc1)[C@H](CO)N2C(=O)c1ccccc1,/,/,-4,/,/
COCc1c(Br)c(C)nc(OCC(=O)N/N=C/c2ccc(C)o2)c1C#N,4,/,11*,1,-3
SMILES,Y pestis TopoI,BioA inh,TcdB GH inh,BH1578 lux ind,FadD28 FP inh
Cc1ccc(C)c(CN2C(=O)COc3ccccc32)c1,-11,6,0,0,-3
COc1ccc2c3c(n(C)c2c1)[C@H](CO)N(C(=O)CN1CCOCC1)CC31CN(Cc2ccncc2)C1,/,/,0,/,/
CC(C)NC(=O)N[C@H]1C=C[C@H](CC(=O)N2CCCCC2)O[C@H]1CO,/,3,0,/,/
O=C(CNS(=O)(=O)c1ccc([N+](=O)[O-])cc1)N/N=C/c1ccc(O)cc1O,-4,-2,-33,0,22*
CC(=O)c1ccc(NC(=O)CNCC(c2ccccc2)N(C)C)cc1 (stereo not given),-3,/,15*,i,-1
Cc1cc2oc(=O)cc(-c3ccccc3)c2c(C)c1-c1ccc(CO)cc1,27,4,2,0,-3
O=C(C[C@H]1CC[C@H](NS(=O)(=O)c2ccc(F)cc2)[C@H](CO)O1)NC1CCC1,/,0,0,/,/
Oc1c(Br)c(Br)c(Br)c(Br)c1Br,-6,3,/,0,41*
CCc1cccc2c(C(=O)COC(=O)c3cccc(S(=O)(=O)N(C)C4CCCCC4)c3)c[nH]c12,4,/,-1,i,22*
C[C@H](CO)N1C[C@H](C)[C@@H](CN(C)S(=O)(=O)c2ccccc2)OCCCC[C@H](C)Oc2ccc(NC(=O)Nc3ccc(F)cc3)cc2C1=O,/,2,0,/,/
O=C(NC1CCCCC1)C(=O)c1c(-c2ccccc2)[nH]c2ccccc12,2,2,-1,+,-2
Cc1ccccc1OCC(=O)Nc1ccccc1N1CCCCC1,55*,2,/,0,-4
CCc1ccccc1NC(=O)CN(C)C(=O)CSc1nnc(Nc2cccc(C)c2C)s1,37,-1,/,0,29*
COc1ccc(C2(CNC(=O)c3ccc(OC)c([N+](=O)[O-])c3)CCCCC2)cc1OC,-2,8,12*,1,?
CCCSc1nc2c(c(=O)[nH]c(=O)n2C)n1Cc1ccc(C)cc1,1,-1,/,-12,0
OCC1CCCN(C(=S)Nc2ccc(OC(F)F)cc2)C1 (stereo not given),-6,15,-8,0,0
CCC(=O)N1C[C@H](C)[C@H](OC)CN(C)C(=O)c2cc(NC(=O)CC(F)(F)F)ccc2OC[C@H]1C,/,/,-1,/,/
COCCNC(=O)C[C@@H]1CC[C@H]2[C@H](COc3ccc(NC(=O)C4CCCC4)cc3C(=O)N2C)O1,/,1,-1,/,/
COc1cccc(CNC(=O)C[C@@H]2C=C[C@@H](NC(=O)C3CCC3)[C@H](CO)O2)c1,/,0,/,/,/
CCCNC(=O)C[C@H]1CC[C@@H]2[C@H](COc3ccc(NC(=O)c4ccc(Cl)cc4)cc3C(=O)N2C)O1,/,6,15*,/,/
CC(C)OC(=O)c1cccc(C(=O)O)n1,-3,0,12*,i,-1
COCC(=O)N(C)C[C@H]1Oc2cc(C#CCC3CCCC3)ccc2S(=O)(=O)N([C@H](C)CO)C[C@@H]1C,/,6,/,/,/
O=C(Nc1ccccc1F)N1C[C@@H]2N[C@H](C1)C2c1ccc(-c2cccc(F)c2)cc1 (stereo not given in full),/,/,24*!,/,/
Cc1nc(C)c(-c2csc(Nc3ccc(O)c(C(=O)O)c3)n2)s1,3,3,4,-1,17*
Cc1nnc(SCC(=O)N(C)CC(=O)Nc2ccccc2Cl)s1,7,2,3,i,-3
Cc1cccc(N=C2NC(=O)CS2)c1,5,3,/,/,-4
O=C(C[C@@H]1CC[C@H]2[C@@H](COC[C@H](O)CN2C(=O)c2ccncc2)O1)NC1Cc2ccccc2C1,/,-1,-2,/,/
CN1CCN(c2ccc([N+](=O)[O-])c3no[n+]([O-])c23)CC1,-8,-33,1,3,1
